# From PubChem BioAssay (NCATS)
# Records with an inconclusive call do not appear. A call without a number means that no potency is given here. Calls of active or inactive are those of the source. Calls follow the shape of the dose curve; as a rule, active = well fitted curve in the direction sought with a large enough effect; inconclusive = small, poorly fitted or top-dose-only effect, or another doubt; inactive = no such curve, though single readings can be large; an effect the other way counts as inactive or inconclusive. Where a SMILES comes first, the peptide text is derived from it. [ ]: non-standard residue; d: D form.
# What was measured:
# [1] = P-glycoprotein substrates identified in KB-3-1 adenocarcinoma cell line, qHTS therapeutic library screen (AID 1346986); conditions: KB-3-1 parental cells viability, CellTiter-Glo, 72 h; series mostly up to 44.5 µM; also: nearly all actives have a fitted effect of over 60% in size
# Method in brief: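 Viability by CellTiter-Glo after 72 h compound exposure at 37 degree C, 5% CO2. Cytotoxic call: curve class -1.1 to -2.4, maximum response >50%, AC50 < 10 uM, compared across KB-3-1 and P-gp-overexpressing KB-8-5-11.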
# [2] = P-glycoprotein substrates identified in KB-8-5-11 adenocarcinoma cell line, qHTS therapeutic library screen (AID 1346987); conditions: KB-8-5-11 (P-gp overexpressing) viability, CellTiter-Glo, 72 h; series mostly up to 44.5 µM; also: nearly all actives have a fitted effect of over 65% in size
# Method in brief: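 Human cervical adenocarcinoma KB-8-5-11 cells, selected in colchicine to over-express P-gp and assayed without it, were exposed for 72 h to titrated compounds. An ATP-based luminescent viability signal gave AC50.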
compound,measurement,setting,value
CC1CCC2(O1)C(C)(C)CC(O[C@@H]1O[C@H](CO[C@@H]3OC[C@](O)(CO)[C@H]3O)[C@@H](O)[C@H](O)[C@H]1O)CC2(C)O (stereo not given in full),Potency,[1],inactive
same,Potency,[2],inactive
C[C@]12C=CC(=O)C=C1CC[C@@H]1[C@@H]2[C@@H](O)C[C@@]2(C)[C@H]1CC[C@]2(O)C(=O)COC(=O)CCC(=O)O,Potency,[1],inactive
same,Potency,[2],inactive
Cn1c(=O)c2nc(/C=C/c3cccc(Cl)c3)n(C)c2n(C)c1=O,Potency,[1],inactive
same,Potency,[2],inactive
C[C@H]1[C@H](C)CC[C@]2(C(=O)O)CC[C@]3(C)C(=CC[C@@H]4[C@@]5(C)C[C@@H](O)[C@H](O)[C@@](C)(CO)[C@@H]5CC[C@]43C)[C@H]12,Potency,[1],inactive
same,Potency,[2],inactive
CCc1c(CC(N)=O)c2cc(OCCCP(=O)(O)O)ccc2n1Cc1ccccc1,Potency,[1],inactive
same,Potency,[2],inactive
CC(=O)N[C@H](Cc1ccc(O)cc1)C(=O)N[C@H](CCCN=C(N)N)C(=O)N[C@H](Cc1ccccc1)C(N)=O (Ac-[dY]-[dR]-[dF]-NH2),Potency,[1],inactive
same,Potency,[2],inactive
CO[C@@H]1CC[C@H](OC[C@]2(COC(=O)c3ccc(C)[nH]3)[C@H](OC(C)=O)CC[C@@]3(C)[C@@H]4CC=C(C)[C@@H](C5=C(O)C(=O)OC5O)[C@]4(C)CC[C@@H]32)O[C@H]1C (stereo not given in full),Potency,[1],inactive
same,Potency,[2],inactive
C/C(=C\CO)CC/C=C(\C)C(=O)O[C@H]1[C@H](OC2OC=C(C(=O)O)C3CCC(C)(O)C23)O[C@H](CO)[C@@H](O)[C@@H]1O (stereo not given in full),Potency,[1],inactive
same,Potency,[2],inactive
CC1CCC23COC(=O)C2=CC(O)CC3C1(C)CCC1=CC(=O)OC1O (stereo not given),Potency,[1],inactive
same,Potency,[2],inactive
C=C1CC23CC1(O)CCC2C1=CC2OC(=O)C(C)(C2O)C1C3C(=O)O (stereo not given),Potency,[1],inactive
same,Potency,[2],inactive
C=CC1(C)C=C2C(=O)CC3C(C)(C)CCCC3(C(=O)O)C2(O)CC1 (stereo not given),Potency,[1],inactive
same,Potency,[2],inactive
C[C@@H]1O[C@@H](O[C@@H]2[C@@H](O)[C@@H](O)[C@H](O[C@@H]3[C@@H](O)[C@@H](O[C@]4(CO)O[C@H](CO)[C@@H](O)[C@@H]4OC(=O)/C=C/c4ccc(O)cc4)O[C@H](CO)[C@H]3OC(=O)/C=C/c3ccc(O)cc3)O[C@H]2C)[C@H](O)[C@H](O)[C@H]1O,outcome,[1],inactive [at 9.29 µM]
same,outcome,[2],inactive [at 9.29 µM]
O=C(NCc1ccc(OC(F)(F)F)cc1)C1c2ccccc2C(=O)N1C1CCOCC1 (stereo not given),Potency,[1],inactive
same,Potency,[2],inactive
C=C1CC2(C(=O)O)CC1CCC2C1(C)CCCC2(C)C(=O)OC(O)C21 (stereo not given),Potency,[1],inactive
same,Potency,[2],inactive
COc1c(C)c(OCC=C(C)C)cc2c1C(=O)NC2=O,Potency,[1],inactive
same,Potency,[2],inactive
C=CC1(C)CC(O)C2(CCC3C(C)(C(=O)O)CCCC3(C)C2=O)C1 (stereo not given),Potency,[1],inactive
same,Potency,[2],inactive
COC(=O)C1=COC(O[C@@H]2O[C@H](CO)[C@@H](O)[C@H](O)[C@H]2O)/C(=C\COC(=O)c2ccc(OC3OC(CO)C(O)C(O)C3O)c(OC)c2)C1CC(=O)OCCc1ccc(O)cc1 (stereo not given in full),outcome,[1],inactive [at 9.29 µM]
same,outcome,[2],inactive [at 9.29 µM]
C=C1CCC[C@]2(C)C[C@]3(O)OC(=O)C(C)=C3C[C@@H]12,Potency,[1],inactive
same,Potency,[2],inactive
CC1=CC(=O)C2C(C)(C)CC(O)CC2(C)C1CO (stereo not given),Potency,[1],inactive
same,Potency,[2],inactive
Cc1ccc(Sc2cncc3sc(C(N)=O)cc23)cc1,Potency,[1],inactive
same,Potency,[2],inactive
CC(C)C1=CCC(C)(O)C(OC2OC(CO)C(O)C(O)C2O)C1 (stereo not given),Potency,[1],inactive
same,Potency,[2],inactive
O=C(C1CC1)N1CC[C@@H](Cc2n[nH]c(=O)n2-c2ccc(-c3ccc4occc4c3)cc2)C1,Potency,[1],inactive
same,Potency,[2],inactive
NC1CCC(N[C@@H]2C[C@H]2c2ccccc2)CC1 (stereo not given in full),Potency,[1],inactive
same,Potency,[2],inactive
CC1NC(=O)CNC(=O)C(C(C)C)NC(=O)C2CCCN2C(=O)C(C(C)C)NC(=O)C(Cc2c[nH]c3ccccc23)NC1=O (stereo not given) (cyclo(GAWVPV); configuration not given here),Potency,[1],inactive
same,Potency,[2],inactive
C=C[C@H]1[C@H](O[C@@H]2O[C@H](CO[C@@H]3OC[C@](O)(CO)[C@H]3O)[C@@H](O)[C@H](O)[C@H]2O)OC=C2C(=O)OCC[C@H]21,Potency,[1],inactive
same,Potency,[2],inactive
C=C1C2=CC(O)C(C)C1(C)CC/C(C)=C/CCC1(C)OC1C2=O (stereo not given),Potency,[1],inactive
same,Potency,[2],inactive
Cc1ccc2c(c1)C=Cc1cc(C)ccc1C2c1cn(Cc2ccc(C(=O)Nc3nn[nH]n3)o2)c(=O)[nH]c1=S,Potency,[1],inactive
same,Potency,[2],inactive
OCCc1ccc(O[C@@H]2O[C@H](CO)[C@@H](O)[C@H](O)[C@H]2O)c(O)c1,Potency,[1],inactive
same,Potency,[2],inactive
CCn1cc(C2=NOC(C(=O)Nc3c(C)n(C)n(-c4ccccc4)c3=O)C2)c(C)n1 (stereo not given),Potency,[1],inactive
same,Potency,[2],inactive
C[C@@H]1CC[C@]2(C(=O)O)CC[C@]3(C)C(=CCC4[C@]5(C)C(CC[C@]43C)C(C)(C)[C@@H](O)[C@H](O)[C@@H]5O)C2[C@]1(C)O (stereo not given in full),Potency,[1],inactive
same,Potency,[2],inactive
O=C(/C=C/c1ccc(O)cc1)O[C@H]1[C@@H]2C=CO[C@@H](O[C@@H]3O[C@H](CO)[C@@H](O)[C@H](O)[C@H]3O)[C@@H]2[C@@]2(CO)O[C@@H]12,Potency,[1],inactive
same,Potency,[2],inactive
C[C@H]1CN(C[C@H](Cc2ccccc2)C(=O)NCC(=O)O)CC[C@@]1(C)c1cccc(O)c1,Potency,[1],inactive
same,Potency,[2],inactive
CC(C)[C@@H](C)/C=C/[C@@H](C)[C@H]1CC[C@H]2C3=CC=C4C[C@@H](O)CC[C@]4(C)[C@H]3CC[C@]12C,Potency,[1],inactive
same,Potency,[2],inactive
CCC(C)C(=O)O[C@@H]1[C@@H](O)[C@@H](O[C@H]2O[C@H](CO)[C@@H](O)[C@H](O)[C@H]2O)O[C@H](CO)[C@H]1O (stereo not given in full),Potency,[1],inactive
same,Potency,[2],inactive
CCC(CCO[C@@H]1O[C@H](CO[C@H]2OC[C@](O)(CO)[C@H]2O)[C@@H](O)[C@H](O)[C@H]1O)C(C)(C)O (stereo not given in full),Potency,[1],inactive
same,Potency,[2],inactive
CC(=O)OC[C@@]12[C@H](O)C[C@@H](C)[C@]3(C[C@@H](c4ccoc4)OC3=O)[C@H]1C[C@H](O)C[C@]21CO1,Potency,[1],inactive
same,Potency,[2],inactive
CC(C)=CCC[C@](C)(O[C@@H]1O[C@H](CO[C@@H]2OC[C@@H](O)[C@H](O)[C@H]2O)[C@@H](O)[C@H](O)[C@H]1O)[C@H]1CC[C@]2(C)[C@@H]1[C@H](O)C[C@@H]1[C@@]3(C)CC[C@H](O[C@@H]4O[C@H](CO)[C@@H](O)[C@H](O)[C@H]4O[C@@H]4O[C@H](CO)[C@@H](O)[C@H](O)[C@H]4O)C(C)(C)[C@@H]3CC[C@]12C,Potency,[1],inactive
same,Potency,[2],inactive
Cc1cc(C)cc(NC(=O)Cc2ccc(OC(C)(C)C(=O)O)cc2)c1,Potency,[1],inactive
same,Potency,[2],inactive
CC1CCC2C(C)(C)C(O)CCC2(C)C12Cc1c(O)cc3c(c1O2)C(N)=NC3 (stereo not given),Potency,[1],inactive
same,Potency,[2],inactive
C=CC(C)(C)C12CC3C(=O)NC(Cc4cnc[nH]4)C(=O)N3C1Nc1ccccc12 (stereo not given),Potency,[1],inactive
same,Potency,[2],inactive
CC(=O)NC(CCC(=O)O)C(=O)NCCc1ccc(O)cc1 (stereo not given),Potency,[1],inactive
same,Potency,[2],inactive
C=C(C)[C@H]1C[C@@H](O)C(=C)CC[C@@H](O)C(=C)[C@@H](O)C1,Potency,[1],inactive
same,Potency,[2],inactive
CC1(C)CC[C@]2(C(=O)O)CC[C@]3(C)C(=CCC4[C@@]5(C)C[C@H](O)[C@H](O[C@@H]6OC[C@H](O)[C@H](O)[C@H]6O)[C@@](C)(CO)C5CC[C@]43C)[C@@H]2C1 (stereo not given in full),Potency,[1],inactive
same,Potency,[2],inactive
CC1=CCC2C(C)(CO)CCCC2(CO)C1CO (stereo not given),Potency,[1],inactive
same,Potency,[2],inactive
c1ccc(Nc2nc3c(s2)CCCc2[nH]ncc2-3)nc1,Potency,[1],inactive
same,Potency,[2],inactive
CC(C)CC(=O)O[C@@H]1OC=C(CO[C@@H]2O[C@H](CO[C@@H]3O[C@H](CO)[C@@H](O)[C@H](O)[C@H]3O)[C@@H](O)[C@H](O)[C@H]2O)[C@H]2C[C@H](O)[C@@H](CO)[C@@H]12,Potency,[1],inactive
same,Potency,[2],inactive
O=C(O)c1cc(O[C@@H]2O[C@H](CO[C@@H]3OC[C@@H](O)[C@H](O)[C@H]3O)[C@@H](O)[C@H](O)[C@H]2O)c2ccccc2c1O,Potency,[1],inactive
same,Potency,[2],inactive
CCOc1ccc(-c2ccc(Cn3c(CC(C)(C)C(=O)O)c(SC(C)(C)C)c4cc(OCc5ccc(C)cn5)ccc43)cc2)cn1,Potency,[1],inactive
same,Potency,[2],inactive
CC(c1c[nH]c2ccccc12)C(O)C(=O)O (stereo not given),Potency,[1],inactive
same,Potency,[2],inactive
Nc1nc(CC(=O)Nc2ccc(CCNCC(O)c3ccccc3)cc2)cs1 (stereo not given),Potency,[1],inactive
same,Potency,[2],inactive
COc1cccc(-n2nc(C(=O)O)cc2-c2ccc(C3CCCCC3)c(Cl)c2)c1,Potency,[1],inactive
same,Potency,[2],inactive
CC1(C)C(=O)N2c3ccccc3[C@]3(CC(n4cnc5ccccc5c4=O)C(=O)O3)[C@H]2N1O (stereo not given in full),Potency,[1],inactive
same,Potency,[2],inactive
CC(=O)O[C@H]1CC[C@@]2(CI)C(=CC[C@@H]3[C@@H]2CC[C@]2(C)[C@@H]([C@H](C)CCCC(C)C)CC[C@@H]32)C1,outcome,[1],inactive [at 9.29 µM]
same,outcome,[2],inactive [at 9.29 µM]
CC1(C)OC(=O)C(OCC2CC2)=C1c1ccc(S(C)(=O)=O)cc1,Potency,[1],inactive
same,Potency,[2],inactive
COC(=O)C1=CO[C@@H](O[C@@H]2O[C@H](CO)[C@@H](O)[C@H](O)[C@H]2O)[C@@H]2[C@@H](C)[C@@H](O)C[C@H]12,Potency,[1],inactive
same,Potency,[2],inactive
CC(NC(=O)CC(=O)O)c1nc2ccccc2c(=O)[nH]1 (stereo not given),Potency,[1],inactive
same,Potency,[2],inactive
COC(=O)C1=COC(OC2OC(CO)C(O)C(O)C2O)C2C1CC(OC(=O)C(O)CC(=O)O)C2C (stereo not given),Potency,[1],inactive
same,Potency,[2],inactive
CC(NCc1ccc(OCc2cccc(F)c2)cc1)C(N)=O (stereo not given),Potency,[2],inactive
